# According to PubChem BioAssay (Tox21):
# Results filed as inconclusive are left out. Entries that show only a call come without a potency. Calls of active or inactive are those of the source. Unless noted, calls come from the whole dose curve; as a rule, active = well fitted curve in the direction sought with a large enough effect in the repeat runs; inconclusive = weak or mixed curves; inactive = no such curve, though single readings can be large; an effect the other way counts as inactive or inconclusive.
# What was measured:
# [1] = qHTS assay to identify small molecule agonists of the peroxisome proliferator-activated receptor delta (PPARd) signaling pathway - cell viability counter screen (AID 743211); note: nearly all actives have a fitted effect of over 55% in size; note: potency is the fitted concentration of half-maximal effect
# How it was run: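 PPARd-bla HEK293H cells (UAS-beta-lactamase reporter) were treated with compounds for 17 h at 37 C. Viability was then read in the same wells by CellTiter-Glo luminescence after 30 min at room temperature.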
# [2] = molecular target: Peroxisome proliferator-activated receptor delta (Homo sapiens) (UniProt Q03181); assay: qHTS assay to identify small molecule agonists of the peroxisome proliferator-activated receptor delta (PPARd) signaling pathway (AID 743212; calls by dose curve)
# Chain of Peroxisome proliferator-activated receptor delta (Homo sapiens) (Q03181 whole entry, looked up): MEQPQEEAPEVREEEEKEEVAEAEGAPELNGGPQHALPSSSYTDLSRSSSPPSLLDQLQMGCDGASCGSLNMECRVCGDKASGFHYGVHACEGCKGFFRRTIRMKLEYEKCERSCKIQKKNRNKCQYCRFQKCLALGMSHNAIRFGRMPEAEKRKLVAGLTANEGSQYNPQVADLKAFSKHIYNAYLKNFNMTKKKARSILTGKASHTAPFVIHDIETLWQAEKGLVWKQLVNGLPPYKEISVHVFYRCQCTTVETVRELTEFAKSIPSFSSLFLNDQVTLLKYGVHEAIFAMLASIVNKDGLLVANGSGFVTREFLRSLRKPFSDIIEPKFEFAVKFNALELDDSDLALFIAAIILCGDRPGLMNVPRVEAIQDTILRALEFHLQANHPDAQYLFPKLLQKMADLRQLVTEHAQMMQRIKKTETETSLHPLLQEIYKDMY
# How it was run: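 Cells expressing a UAS-driven beta-lactamase reporter (PPARd-bla HEK293H) were given test compounds after a 5 h settle and kept at 37 C. Reporter activity was then measured as FRET fluorescence using LiveBLAzer B/G substrate.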
# [3] = qHTS assay to identify small molecule antagonists of the peroxisome proliferator-activated receptor delta (PPARd) signaling pathway - cell viability counter screen (AID 743213); note: nearly all actives have a fitted effect of over 50% in size
# How it was run: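 PPARd-bla HEK293H cells (3000/well) got compound plus 300 nM L165041 agonist for 17 h at 37 C. Viability in the same wells came from CellTiter-Glo luminescence after 30 min at room temperature.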
# [4] = molecular target: Peroxisome proliferator-activated receptor delta (Homo sapiens) (UniProt Q03181); assay: qHTS assay to identify small molecule antagonists of the peroxisome proliferator-activated receptor delta (PPARd) signaling pathway (AID 743215; active = well fitted inhibition curve with a large enough effect in the signal ratio in the repeat runs, not every such curve was filed as active; the % refers to the signal ratio;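 note: cells stimulated with agonist L165041 at 300 nM final during compound exposure; series mostly up to about 62 µM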)
# How it was run: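 Fluorescence from cleaved LiveBLAzer B/G FRET substrate (2 h, room temperature) reports PPARd-driven beta-lactamase in HEK293H UAS-bla cells. Cells had been treated 17 h at 37 C with compound plus 300 nM final L165041.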
# [5] = qHTS assay to identify small molecule agonists of the farnesoid-X-receptor (FXR) signaling pathway - cell viability counter screen (AID 743218); note: nearly all actives have a fitted effect of over 45% in size
# How it was run: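 Readout: CellTiter-Glo luminescence, 30 min RT, multiplexed after the FXR-bla FRET reading. HEK 293T FXR-UAS-bla cells received compound 5 h post-plating and were incubated 16 h at 37 C.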
# [6] = qHTS assay to identify small molecule antagonists of the farnesoid-X-receptor (FXR) signaling pathway - cell viability counter screen (AID 743221; active = well fitted cell-killing curve with a large enough effect in the repeat runs, not every such curve was filed as active; note: nearly all actives have a fitted effect of over 50% in size)
# How it was run: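 FXR-UAS-bla HEK 293T cells were treated with test compounds plus chenodeoxycholic acid (50 uM final) for 16 h at 37 C. Cell viability in the same wells was then read as CellTiter-Glo luminescence after 30 min at room temperature.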
# [7] = molecular target: Vitamin D3 receptor (Homo sapiens) (UniProt P11473); assay: qHTS assay to identify small molecule antagonists of the vitamin D receptor (VDR) signaling pathway (AID 743223; active = well fitted inhibition curve with a large enough effect in the signal ratio in the repeat runs, not every such curve was filed as active; the % refers to the signal ratio)
# Chain of Vitamin D3 receptor (Homo sapiens) (P11473 whole entry, looked up): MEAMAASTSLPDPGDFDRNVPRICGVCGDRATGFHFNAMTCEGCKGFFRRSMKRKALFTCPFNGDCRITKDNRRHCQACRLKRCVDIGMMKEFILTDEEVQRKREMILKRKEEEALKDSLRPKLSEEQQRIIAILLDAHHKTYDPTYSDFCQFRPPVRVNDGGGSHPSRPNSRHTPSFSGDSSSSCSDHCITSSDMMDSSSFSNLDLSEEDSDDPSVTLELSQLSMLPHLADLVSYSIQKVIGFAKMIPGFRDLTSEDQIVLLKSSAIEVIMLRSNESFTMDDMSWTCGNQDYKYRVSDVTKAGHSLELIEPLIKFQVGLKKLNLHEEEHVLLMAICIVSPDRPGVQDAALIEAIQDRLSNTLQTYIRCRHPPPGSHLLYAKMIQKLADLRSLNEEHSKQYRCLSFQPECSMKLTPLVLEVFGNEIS
# How it was run: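 VDR-bla cells were plated, incubated 4 h at 37C, then given compound and 1alpha,25-dihydroxyvitamin D3 (3 nM final). After 16 h at 37C, LiveBLAzer B/G FRET substrate was added for 2 h at room temperature and fluorescence read.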
# [8] = qHTS assay to identify small molecule agonists of the vitamin D receptor (VDR) signaling pathway - cell viability counter screen (AID 743224); note: series mostly up to about 63 µM; nearly all actives have a fitted effect of over 50% in size
# How it was run: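 In parallel with the bla FRET readout, cytotoxicity toward VDR-bla cells after 16 h compound exposure was assessed by CellTiter-Glo, with luminescence recorded after a 30 min room-temperature incubation.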
# [9] = qHTS assay to identify small molecule antagonists of the vitamin D receptor (VDR) signaling pathway - cell viability counter screen (AID 743225); note: nearly all actives have a fitted effect of over 50% in size
# How it was run: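 VDR-bla HEK 293T cells, 4 h pre-incubation at 37C, then compound plus 1-alpha,25-dihydroxyvitamin D3 (3 nM final) for 16 h. After the beta-lactamase FRET read, CellTiter-Glo was added to the same wells; luminescence after 30 min at room temperature.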
# [10] = qHTS assay to identify small molecule agonists of the NFkB signaling pathway (AID 1159509; active = well fitted curve in the direction sought with a large enough effect in the signal ratio in the repeat runs, not every such curve was filed as active; the % refers to the signal ratio; note: series mostly up to about 61 µM)
# How it was run: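 Pathway activation was measured in ME-180 cells stably expressing beta-lactamase under NF-kB response element control. Substrate cleavage was read as the 460/530 nm emission shift after 5 hr compound incubation.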
# [11] = qHTS assay to identify small molecule agonists of the endoplasmic reticulum stress response signaling pathway (AID 1159516; active = well fitted activation curve with a large enough effect in the signal ratio in the repeat runs, not every such curve was filed as active; the % refers to the signal ratio)
# How it was run: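 Beta-lactamase expression from the ER stress response element in HeLa reporter cells is quantified with the LiveBLAzer B/G FRET substrate, read at 405 nm excitation after 2 hr at room temperature, following 5 hr compound treatment at 37 C.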
# [12] = qHTS assay to identify small molecule agonists of the endoplasmic reticulum stress response signaling pathway - cell viability counter screen (AID 1159517; calls by dose curve; note: nearly all actives have a fitted effect of over 50% in size; note: potency is the fitted concentration of half-maximal effect)
# How it was run: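 Cpd-treated ESRE-bla HeLa (5 hr, 37 C) → LiveBLAzer 2 hr RT → CellTiter-Glo 30 min RT → luminescence.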
# [13] = qHTS assay to identify small molecule antagonists of the retinoid-related orphan receptor gamma (ROR-gamma) signaling pathway - cell viability counter screen (AID 1159520); note: nearly all actives have a fitted effect of over 50% in size; note: potency is the fitted concentration of half-maximal effect
# How it was run: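 Tet-on ROR gamma CHO cells (1,000/well) were plated 4 hr, given compounds in DMSO for 2 hr at 37 C, then induced with 1 uM final doxycycline for 16 hr. Viability was read as ATP by CellTiter-Glo luminescence after 30 min.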
# [14] = molecular target: Nuclear receptor ROR-gamma (Homo sapiens) (UniProt P51449); assay: qHTS assay to identify small molecule antagonists of the retinoid-related orphan receptor gamma (ROR-gamma) signaling pathway (AID 1159521; note: nearly all actives have a fitted effect of over 50% in size; note: potency is the fitted concentration of half-maximal effect)
# How it was run: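 Tet-on RORγ CHO cells carrying a ROR response element–luciferase reporter were pretreated with compounds for 2 h, then induced with 1 uM (final) doxycycline hyclate for 16 h at 37 C. Antagonism was read as decreased ONE-Glo luminescence.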
# [15] = qHTS assay to identify small molecule agonists of the AP-1 signaling pathway - cell viability counter screen (AID 1159525; calls by dose curve; note: nearly all actives have a fitted effect of over 55% in size; note: potency is the fitted concentration of half-maximal effect)
# How it was run: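 Each titration point was normalised to DMSO and tetra n-octyl ammonium bromide controls. The read was Cell Titer Glo luminescence after 30 min at RT, following 5 h compound exposure of ME-180 AP-1-bla cells at 37 °C.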
# [16] = qHTS assay to identify small molecule agonists of the AP-1 signaling pathway (AID 1159526; calls by dose curve)
# [17] = molecular target: Bile acid receptor (Homo sapiens) (UniProt Q96RI1); assay: qHTS assay to identify small molecule antagonists of the farnesoid-X-receptor (FXR) signaling pathway (AID 743217; active = well fitted inhibition curve with a large enough effect in the signal ratio in the repeat runs, not every such curve was filed as active; the % refers to the signal ratio)
# Chain of Bile acid receptor (Homo sapiens) (Q96RI1 whole entry, looked up): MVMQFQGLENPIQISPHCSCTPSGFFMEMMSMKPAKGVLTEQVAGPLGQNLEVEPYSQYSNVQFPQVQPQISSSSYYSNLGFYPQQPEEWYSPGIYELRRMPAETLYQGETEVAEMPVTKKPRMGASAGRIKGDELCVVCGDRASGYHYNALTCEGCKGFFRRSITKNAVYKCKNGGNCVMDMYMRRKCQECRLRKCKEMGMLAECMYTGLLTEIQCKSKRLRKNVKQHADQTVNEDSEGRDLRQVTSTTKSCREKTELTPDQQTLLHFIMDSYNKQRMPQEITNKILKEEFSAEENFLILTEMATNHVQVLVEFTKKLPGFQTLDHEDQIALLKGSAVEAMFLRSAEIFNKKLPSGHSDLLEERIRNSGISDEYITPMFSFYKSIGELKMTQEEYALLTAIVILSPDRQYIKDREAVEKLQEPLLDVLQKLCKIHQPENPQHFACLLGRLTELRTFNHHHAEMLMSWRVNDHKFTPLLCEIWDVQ
# How it was run: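 FRET fluorescence after 2 h room-temperature LiveBLAzer loading gives the readout. Prior step: FXR-bla HEK 293T cells, seeded and incubated 5 h, received test compounds plus 50 uM final CDCA for 16 h at 37 °C.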
# [18] = molecular target: Vitamin D3 receptor (Homo sapiens) (UniProt P11473); assay: qHTS assay to identify small molecule agonists of the vitamin D receptor (VDR) signaling pathway (AID 743222; calls by dose curve)
# How it was run: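 Following 4 h attachment at 37C, VDR-bla cells (2,000 per well) received DMSO-dissolved compounds or controls. After 16 h incubation, LiveBLAzer B/G FRET substrate was added and fluorescence read 2 h later at room temperature.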
# [19] = molecular target: Bile acid receptor (Homo sapiens) (UniProt Q96RI1); assay: qHTS assay to identify small molecule agonists of the farnesoid-X-receptor (FXR) signaling pathway (AID 743220; active = well fitted activation curve with a large enough effect in the signal ratio in the repeat runs, not every such curve was filed as active; the % refers to the signal ratio)
# How it was run: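 FXR-UAS-bla HEK 293T cells carrying a UAS-driven beta-lactamase reporter were plated for 5 h at 37C/5% CO2, then exposed to DMSO-dissolved Tox21 10K compounds for 16 h at 37C. A LiveBLAzer B/G FRET substrate was loaded for 2 h at room temperature before fluorescence reading.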
Structure (SMILES),Potency [1],Potency [2],Potency [3],Potency [4],Potency [5],Potency [6],Potency [7],Potency [8],Potency [9],Potency [10],Potency [11],Potency [12],Potency [13],Potency [14],Potency [15],Potency [16],Potency [17],Potency [18],Potency [19]
CO/N=C(/C(=O)N[C@@H]1C(=O)N2C(C(=O)O)=C(COC(N)=O)CS[C@H]12)c1ccco1,inactive,inactive,inactive,inactive,inactive,inactive,inactive,inactive,inactive,inactive,inactive,inactive,inactive,inactive,,,,,
CCCCCCNC(=O)n1cc(F)c(=O)[nH]c1=O,inactive,inactive,inactive,inactive,,inactive,inactive,inactive,,inactive,inactive,inactive,inactive,,inactive,inactive,,,
O=C1c2ccccc2C(=O)N1CCc1noc(-c2ccc(CN3CCCCCC3)s2)n1,inactive,inactive,inactive,,inactive,inactive,,,inactive,inactive,inactive,inactive,inactive,,inactive,inactive,inactive,,
CCOC(=O)c1ccc(O)c(O)c1,inactive,inactive,inactive,inactive,inactive,inactive,,inactive,inactive,inactive,inactive,inactive,inactive,,inactive,inactive,,,
O=c1cc(-c2ccccc2)oc2cc(O)cc(O)c12,inactive,,inactive,,,inactive,,inactive,inactive,inactive,inactive,inactive,inactive,,inactive,,,,
CC(C)C[C@H](NC(=O)[C@H](CCc1ccccc1)NC(=O)CN1CCOCC1)C(=O)N[C@@H](Cc1ccccc1)C(=O)N[C@@H](CC(C)C)C(=O)[C@@]1(C)CO1,0.237 µM (active),,,,,,,,,inactive,inactive,inactive,0.75 µM (active),,inactive,inactive,,,
CC/C=C1/OC(=O)c2ccccc21,inactive,inactive,inactive,inactive,inactive,inactive,inactive,inactive,inactive,inactive,,inactive,inactive,inactive,,,,,
Cc1ccco1,inactive,,inactive,,inactive,inactive,inactive,inactive,inactive,inactive,inactive,,inactive,inactive,inactive,inactive,,inactive,
CCCCCCCC/C=C\CCCCCCCCO,inactive,inactive,inactive,inactive,inactive,inactive,inactive,inactive,inactive,inactive,,inactive,inactive,,inactive,inactive,,inactive,
C=C(C)C(=O)OCCCCCCCCCCCCC,inactive,inactive,,inactive,inactive,inactive,,inactive,inactive,inactive,inactive,,inactive,inactive,,inactive,,,
O=[N+]([O-])c1cc(C2CCCCC2)c(O)c([N+](=O)[O-])c1,,,,,inactive,inactive,,,,inactive,inactive,inactive,,,inactive,,,,inactive
Oc1cc2c(cc1O)[C@H]1c3ccc(O)c(O)c3OC[C@@]1(O)C2,inactive,inactive,inactive,,,inactive,,inactive,inactive,inactive,,inactive,inactive,13.9 µM (active),inactive,inactive,,,
CC(=O)N/N=C/c1ccc([N+](=O)[O-])o1,inactive,inactive,inactive,inactive,inactive,inactive,,inactive,inactive,inactive,inactive,inactive,,inactive,,inactive,,inactive,
CC[C@]1(O)C[C@H]2CN(CCc3c([nH]c4ccccc34)[C@@](C(=O)OC)(c3cc4c(cc3OC)N(C=O)[C@H]3[C@@](O)(C(=O)OC)[C@H](OC(C)=O)[C@]5(CC)C=CCN6CC[C@]43[C@@H]65)C2)C1,inactive,inactive,inactive,inactive,inactive,inactive,,,inactive,inactive,,inactive,inactive,,inactive,,,,
C=CC(=O)[O-].C=CC(=O)[O-].[Zn+2],inactive,inactive,inactive,inactive,inactive,inactive,inactive,inactive,inactive,inactive,,inactive,inactive,inactive,inactive,,,inactive,
COC(=O)CCS,inactive,inactive,inactive,inactive,inactive,inactive,inactive,inactive,inactive,inactive,,inactive,inactive,inactive,inactive,inactive,,inactive,
CCC(C)COC(C)=O (centres undefined),inactive,inactive,inactive,inactive,inactive,inactive,,inactive,inactive,inactive,inactive,,inactive,inactive,inactive,inactive,inactive,,inactive
Cc1cc(O)ccc1O,inactive,inactive,inactive,inactive,,inactive,inactive,inactive,inactive,inactive,inactive,inactive,,24.6 µM (active),,,inactive,inactive,inactive
Clc1ccc(Nc2nnc(Cc3ccncc3)c3ccccc23)cc1,inactive,,inactive,,,,inactive,,,inactive,inactive,inactive,,,inactive,inactive,,,inactive
CC[N+](CC)(CCNC(=O)C(=O)NCC[N+](CC)(CC)Cc1ccccc1Cl)Cc1ccccc1Cl,inactive,inactive,inactive,inactive,inactive,inactive,,inactive,inactive,inactive,,inactive,inactive,inactive,inactive,inactive,,,
CC(C)c1nc(CN(C)C(=O)N[C@H](C(=O)N[C@@H](Cc2ccccc2)C[C@H](O)[C@H](Cc2ccccc2)NC(=O)OCc2cncs2)C(C)C)cs1,29.8 µM (active),,,inactive,,,,inactive,,inactive,,15.1 µM (active),inactive,inactive,19 µM (active),inactive,,,inactive
CC1=C(Br)C(=O)C(Br)=C/C1=C(/c1ccccc1S(=O)(=O)O)c1cc(Br)c(O)c(Br)c1C,inactive,inactive,,inactive,inactive,inactive,,inactive,,inactive,,inactive,16.5 µM (active),18.6 µM (active),inactive,inactive,inactive,inactive,inactive
